In PubChem BioAssay (EPA / NIEHS) one finds outcome and AC50 data, which are given here for 21 compounds.

Values joined by “and” are separate entries in the source; they are usually repeats but may differ in a detail not shown here. Equal entries are not always repeated. The source holds several records for some structures; these can differ, active in one and inactive in another. Active and inactive are the calls of the source. The calls were made as follows: active = hit-call score of the fitted dose curve at least 0.9, where 1 is the maximum; inactive = score below 0.9.

Read-out in assay [1]: Tissue Factor, F3 (gene 2152)
The assay can be described thus: BSK_CASM3C_TissueFactor: BioMAP Diversity Plus: CASM3C Assay for Tissue Factor Biomarker Activity (AID 2283052).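 Also: cell surface tissue factor protein level read by ELISA.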 The note with it: primary human coronary artery smooth muscle cells; actives raise or lower the signal.

Read-out in assay [2]: Interferon-gamma inducible Protein 10 (IP10), CXCL10 (gene 3627)
As to the kind of experiment: BSK_hDFCGF_IP10: BioMAP Diversity Plus: hDFCGF Assay for Interferon-gamma inducible Protein 10 (IP10) Biomarker Activity (AID 2283053). As to conditions: primary human foreskin fibroblasts; actives raise or lower the signal. An outline of the steps:
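Human foreskin fibroblast primary cells (hDFCGF system) were dosed with chemical and assayed at 24 h; IP-10 measured by ELISA. Activity fitted bidirectionally relative to DMSO negative control as baseline.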

Read-out in assay [3]: Urokinase-type plasminogen activator receptor (uPAR), PLAUR (gene 5329)
The assay can be described thus: BSK_CASM3C_uPAR: BioMAP Diversity Plus: CASM3C Assay for Urokinase-type plasminogen activator receptor (uPAR) Biomarker Activity (AID 2283054).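 Also: cell-surface uPAR protein level quantified by ELISA.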 The note with it: primary human coronary artery smooth muscle cells; actives raise or lower the signal.

Read-out in assay [4]: Vascular cell adhesion molecule 1 (VCAM1), VCAM1 (gene 7412)
The assay can be described thus: BSK_CASM3C_VCAM1: BioMAP Diversity Plus: CASM3C Assay for Vascular cell adhesion molecule 1 (VCAM1) Biomarker Activity (AID 2283055).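 Also: VCAM-1 protein level quantified by ELISA on the cells.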 As to conditions: primary human coronary artery smooth muscle cells; actives raise or lower the signal.

Read-out in assay [5]: Collagen III, COL3A1 (gene 1281)
The assay can be described thus: BSK_hDFCGF_CollagenIII: BioMAP Diversity Plus: hDFCGF Assay for Collagen III Biomarker Activity (AID 2283056). The note with it: primary human foreskin fibroblasts; actives raise or lower the signal. An outline of the steps:
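ELISA read-out of collagen III from human skin fibroblast cultures sampled 24 h post-dosing. Values were derived by bidirectional fitting relative to the DMSO vehicle control.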

Read-out in assay [6]: Epidermal growth factor receptor (EGFR), EGFR (gene 1956)
The assay can be described thus: BSK_hDFCGF_EGFR: BioMAP Diversity Plus: hDFCGF Assay for Epidermal growth factor receptor (EGFR) Biomarker Activity (AID 2283057). The note with it: primary human foreskin fibroblasts; actives raise or lower the signal. A digest of the protocol:
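Primary human foreskin fibroblasts were exposed to compound for 24 h, after which cell-surface EGFR was quantified by ELISA. Activity was fitted bidirectionally against the DMSO negative control as baseline.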

Read-out in assay [7]: Interleukin-8 (IL8), CXCL8 (gene 3576)
As to the kind of experiment: BSK_hDFCGF_IL8: BioMAP Diversity Plus: hDFCGF Assay for Interleukin-8 (IL8) Biomarker Activity (AID 2283058). The note with it: primary human foreskin fibroblasts; actives raise or lower the signal. A digest of the protocol: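 Cells used are human skin primary fibroblasts. Chemical is added, cultures run 24 h, then IL-8 is quantified by ELISA, and gain or loss versus DMSO control is fitted in both directions.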

Assay [8] is described as follows: BSK_hDFCGF_Proliferation: Cell Proliferation Assessment in the BioMAP Diversity Plus: hDFCGF Assay (AID 2283059).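 Also: curves fitted for both rise and fall of signal versus DMSO baseline.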 The note with it: primary human foreskin fibroblasts. A digest of the protocol: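 This proliferation readout used SRB total-protein staining of human foreskin fibroblasts […], normalized to DMSO with bidirectional curve fitting.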
Read-out in assay [9]: Macrophage colony-stimulating factor (MCSF), CSF1 (gene 1435)
The assay can be described thus: BSK_hDFCGF_MCSF: BioMAP Diversity Plus: hDFCGF Assay for Macrophage colony-stimulating factor (MCSF) Biomarker Activity (AID 2283060). The note with it: primary human foreskin fibroblasts; actives raise or lower the signal. A digest of the protocol:
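Primary human foreskin fibroblasts dosed with chemical; 24 h later, M-CSF quantified by ELISA; curves fitted in both directions vs DMSO negative control.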

Assay [10] in a line: BSK_hDFCGF_SRB: Viability Assessment in the BioMAP Diversity Plus: hDFCGF Assay (AID 2283061).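 Also: cells exposed to compound for 24 h before the read.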 As to conditions: primary human foreskin fibroblasts. A digest of the protocol: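 Readout is SRB absorbance at 560 nm, reflecting total protein in parallel cultures of human foreskin fibroblasts harvested 24 h after chemical dosing. Activity was fitted bidirectionally relative to DMSO.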

For the compound `COCCOc1cc2cc(C(=O)NC3CCN(C(C)C)CC3)n(CC(=O)Nc3ccc(Cl)cn3)c2cn1`, the outcome in assay [1], in assay [2], in [3], in assay [4], in [5] and in assay [6] was inactive. Also, the outcome in assay [7], in [8], in assay [9] and in assay [10] was inactive.

With `CC(O)CN(CCN(CC(C)O)CC(C)O)CC(C)O` (stereo not given), the result in assay [1], in assay [2], in assay [3], in assay [4], in [5] and in assay [6] was inactive. The result in [7], in assay [8], in assay [9] and in assay [10] was inactive.

For the compound `O=C(O)c1cccc(Oc2ccccc2)c1`, the result in assay [1], in assay [2], in assay [3], in [4], in assay [5] and in assay [6] was inactive. In addition, the outcome in [7], in assay [8], in assay [9] and in assay [10] was inactive.

With `CCCCCCCCCCCCc1ccccc1`, the outcome in [1], in assay [2], in assay [3], in assay [4], in assay [5] and in assay [6] was inactive. The outcome in [7], in [8], in assay [9] and in assay [10] was inactive.

With `CC1(C)C(=O)N(Br)C(=O)N1Br`, the outcome in assay [1], in [2], in assay [3], in assay [4], in assay [5] and in assay [6] was inactive. Also, the result in assay [7], in assay [8], in [9] and in [10] was inactive.

With `CC(C)CCCCCCCOC(=O)CCCCC(=O)OCCCCCCCC(C)C`, the outcome in assay [1], in [2], in assay [3], in assay [4], in assay [5] and in assay [6] was inactive. For the same compound, the outcome in [7], in assay [8], in [9] and in [10] was inactive.

On to `O=C1CCC(N2C(=O)c3ccccc3C2=O)C(=O)N1` (stereo not given), for which the result in assay [1], in assay [2], in assay [3], in assay [4], in [5] and in assay [6] was inactive. Further, the outcome in [7], in [8], in assay [9] and in assay [10] was inactive.

As for `O=C(O)c1cc(N=Nc2ccc(S(=O)(=O)Nc3ccccn3)cc2)ccc1O`, the outcome in assay [1], in [2], in assay [3], in [4], in assay [5] and in assay [6] was inactive. Further, the result in [7], in [8], in assay [9] and in assay [10] was inactive.

For the compound `CC(C)CCCCCCOC(=O)c1ccc(C(=O)OCCCCCCC(C)C)c(C(=O)OCCCCCCC(C)C)c1`, the outcome in assay [1], in [2], in assay [3], in assay [4], in [5] and in assay [6] was inactive. The result in assay [7], in assay [8], in assay [9] and in assay [10] was inactive.

On to `COc1ccc(/C=C/S(=O)(=O)NC(=O)c2ccc(C)cc2Cl)cc1`, for which the outcome in [1], in assay [2], in assay [3], in assay [4], in assay [5] and in assay [6] was inactive. Further, the result in assay [7], in [9] and in [10] was inactive. Besides, the AC50 in assay [8] was 13.6 µM (active).

In the case of `CC(C)=CCC/C(C)=C/CO`, the outcome in [1], in assay [2], in assay [3], in assay [4], in assay [5] and in assay [6] was inactive. Moreover, the outcome in assay [7], in assay [8], in [9] and in assay [10] was inactive.

For `CC(=O)OCCC(C)C`, the outcome in assay [1], in [2], in assay [3], in [4], in [5] and in [6] was inactive. For the same compound, the outcome in [7], in [8], in assay [9] and in assay [10] was inactive.

For the compound `CCOC(=O)COc1ccc2c(c1)CC(NCC(O)c1cccc(Cl)c1)CC2` (stereo not given), the result in assay [1], in assay [3] and in [4] was inactive. For the same compound, the AC50 in assay [2] was 26.3 µM (active); in [5], 30.6 µM (active); in assay [6], 33.4 µM (active); in assay [7], 32.1 µM (active); in [8], 9.71 µM (active); in assay [9], 14.6 µM (active). Also, the AC50 in [10] is 26.9 µM (active).

For `Cc1[nH]cnc1C[C@H]1CCc2c(C)c3ccccc3n2C1=O`, the outcome in assay [1], in [2], in assay [4], in assay [6], in [7] and in assay [9] was inactive. In [10], the result was inactive. Further, the AC50 in [3] is 22 µM (active); in assay [5] it was 19.2 µM (active); in assay [8] it was 21.9 µM (active).

On to `O=C(O)c1cccc(N(Cc2cccnc2)c2ccc(OC(F)F)c(OC(F)F)c2)c1`, for which the outcome in assay [1], in [2], in [3], in assay [4], in assay [5] and in assay [6] was inactive. Moreover, the result in assay [7], in assay [8], in assay [9] and in [10] was inactive.

For `CCOC(=O)CC(CC(=O)OCC)(OC(C)=O)C(=O)OCC`, the result in [1], in assay [2], in [3], in assay [4], in assay [5] and in [6] was inactive. For the same compound, the outcome in assay [7], in [8], in [9] and in [10] was inactive.

As for `CC[C@H]1CC[C@H](NCc2cc3c(cc2OC)[C@H]2C[C@H]2C(=O)N3C)[C@H](c2ccccc2)N1`, the result in assay [1], in assay [2], in [3], in assay [4], in assay [6] and in assay [7] was inactive. For the same compound, the outcome in assay [9] and in assay [10] was inactive. Moreover, the AC50 in [5] was 1.57 µM (active); in assay [8], 20 µM (active).

For the compound `CCN(C(=O)c1cc(C)cc(OC[C@H](C)Nc2ccncc2)c1)C(C)C`, the outcome in assay [1], in [2], in assay [3], in [4], in assay [5] and in assay [6] was inactive. Further, the outcome in [7], in assay [8], in assay [9] and in [10] was inactive.

In the case of `COC(=O)c1ccccc1O`, the outcome in assay [1], in assay [2], in [3], in assay [4], in assay [5] and in assay [6] was inactive. Further, the outcome in assay [7], in [8], in assay [9] and in [10] was inactive.

With `Cn1c(=O)cc(Oc2ccc(F)cc2F)c2cnc(NCC(C)(C)O)nc21`, the outcome in assay [1], in assay [3], in assay [4], in assay [5], in [6] and in assay [7] was inactive. For the same compound, the outcome in assay [8] and in assay [10] was inactive. Moreover, the results for the AC50 in assay [2] and in assay [9] were 1.15 µM (active) and 0.691 µM (active), respectively.

For `Cn1cnc([N+](=O)[O-])c1Sc1ncnc2nc[nH]c12`, the outcome in assay [1], in [2], in assay [3], in [4], in [5] and in assay [6] was inactive. The outcome in assay [7], in assay [8], in assay [9] and in [10] was inactive. The AC50 in assay [2] is 4.43 µM (active) and 7.98 µM (active); in assay [4], 15.6 µM (active) and 8.5 µM (active); in [5] it was 4.26 µM (active); in assay [8] it was 19.9 µM (active); in assay [9], 7.13 µM (active) and 9.58 µM (active).

As usually defined, the AC50 is the concentration at which the activity in the assay is half-maximal.
